Reference: ChEMBL document CHEMBL3988442, “University of Dundee, Small-Polar-MMV Screening Library” (2021)
Values joined by “and” are separate entries in the source; they are usually repeats but may differ in a detail not shown here. Equal entries are not always repeated. The campaign covered roughly 34,000 compounds. About 290 (0.85%) showed an effect of 50% or more. The entries come from a sample that favours strong results as a whole.

Test system: Plasmodium falciparum
Experiment: Plasmodium falciparum sporozoite viability assay
Type: functional, organism-based
Set-up: scale not given: in the data most compounds retested in dose-response had high values

SMILES	Percent Effect [%]	Percent Effect (10 mM as filed; unlikely as a test dose)
COc1ccc(CN(Cc2ccccn2)Cc2cncn2C)cc1.O=C(O)CC(O)(CC(=O)O)C(=O)O	3.185	
O=C(NCCc1ccccc1)c1cccc(S(=O)(=O)NC2CCOC2)c1 (stereo not drawn)	-7.302	
OCC1CCCCN1c1ccc(-c2nc(-c3ccccc3F)no2)cn1 (stereo not drawn)		104% and 108.6% and 106.3%
COc1ccc2c(c1)C(=O)NC1(CC2)CCN(Cc2ccncc2)C1 (stereo not drawn)	11.06	
COCc1nc(CNC2CCCc3c2cnn3C(C)(C)C)cs1 (stereo not drawn)		80.27% and 81.73%
CC(=O)NC1CCCN(C(=O)Nc2cnc3c(cnn3C(C)C)c2)C1 (stereo not drawn)	-3.926	
Cc1ncncc1C(=O)N1CCOC(C)(C(=O)NC2CCCC2)C1 (stereo not drawn)	12.89	
COc1ccccc1C(=O)Nc1nc2c(s1)CN(S(=O)(=O)C1CC1)CC2		82.29% and 80.43%
CC(C)Nc1ncnc2c1CCN(C(=O)c1ccc[nH]1)CC2	-7.967	
Cc1cccc(Nc2nccnc2C2CCCN(CC(=O)N(C)C)C2)n1 (stereo not drawn)	4.997	
CC(=O)N1CCN(c2ccc3ccc(C(=O)NC4CCCC4)cn23)CC1	-4.944	
Nc1cccc(C2CN(C(=O)CN3CCOCC3)CCO2)n1 (stereo not drawn)	3.517	
O=c1cc(N2CCCC2)cnn1CCc1cccc(F)c1		40.92% and 61.99%
Cc1cc(C)nc(N2CCC(CNC(=O)c3ccccn3)CC2)n1	1.904	
CN1CCN(Cc2cnc3n2CCN(Cc2cccs2)C3)CC1.O=C(O)C(F)(F)F.O=C(O)C(F)(F)F.O=C(O)C(F)(F)F	-13.03	
COc1ccc(-c2ccnc(C3CCNCC3)c2)cc1.Cl	12.14	
c1ccc(Cc2nc(C3CC3)nn2-c2ccc3c(c2)OCCO3)nc1		32.69% and 40.6%
CN1CCOC(C(=O)Nc2ccc3c(c2)nc(C2CC2)n3C)C1 (stereo not drawn)		-13.44% and -13.85%
Cc1nn2c(N3CCC(O)CC3)cc(-c3ccccc3)nc2c1C	-9.448	
CSc1ccc(OCCN2CCNC(=O)CC2)cc1	-10.56	
CCOc1cc(/C=C/c2ncc(C(=O)O)s2)cc(Br)c1OC	6.645	
COCCNC(=O)C1(CCCc2cccnc2)CCCN1C (stereo not drawn)	16.89	
O=C(CC1CC1)N1CCc2ncc(Cn3cncn3)n2CC1.O=C(O)C(F)(F)F	2.491	
C(=C\c1ccc(CN2CCCC2)cn1)/c1ccccc1		78.68% and 64.66%

SMILES	Percent Effect [%]	Percent Effect (10 mM as filed; unlikely as a test dose)
CN1CCc2nc3cc(C(=O)NCc4cccs4)ccc3c(=O)n2CC1	0.8687	
CC(=O)NC1CCCN(C(=O)NCc2cc[nH]n2)C1 (stereo not drawn)	-1.899	
O=C(O)C(F)(F)F.O=C(O)C(F)(F)F.c1ccc(CN2CCC3(CC2)CCN(c2ccccn2)C3)nc1	11.38	
CN1CCCC1c1ccnc(C(=O)N(C)C2CCCCC2)c1 (stereo not drawn)	7.615	
CCN(CC)Cc1ccc(C(=O)N2CCCC2Cn2cccn2)o1 (stereo not drawn)	-5.987	
CC(NC(=O)NCCCc1n[nH]c(N)c1C#N)c1ccccc1F (stereo not drawn)	14.69	
CNC(=O)CCNC(=O)CCc1c(C)nc2cc(O)nn2c1C	8.263	
CSc1ccc(-c2nc(CN3CCC(NC(C)=O)C3)c(C)o2)cc1 (stereo not drawn)		76.12% and 85.32% and 90.74%
Cl.Cn1ncc2c1CCCC2NCc1cccc(F)c1 (stereo not drawn)	-6.761	
O=C(O)c1ccc(=O)n(CC(c2ccc(Cl)cc2)N2CCOCC2)c1 (stereo not drawn)	5.86	
Cn1ncc2ccc(C3CCCN(C(=O)Cc4cccs4)C3)nc21 (stereo not drawn)	10.94	
O=C(O)C(F)(F)F.O=C(O)C(F)(F)F.O=C1CC2(CCN(Cc3cccnc3)C2)CN1c1ccc2c(c1)OCO2 (stereo not drawn)	12.41	
Cn1cnc2c1CCN(Cc1csc(-c3ccc(F)cc3)n1)C2		-9.047% and 9.476% and -2.391%
c1ccc(OCCN2CCc3c(ncn3C3CC3)C2)cc1	1.314	
CCN(CC)CCCNc1nc(C)nc2c1CCN(C)C2.O=C(O)CC(O)(CC(=O)O)C(=O)O	7.039	
COc1ccc(CN2Cc3[nH]nc(C(=O)N(C)C)c3C2)cc1	11.47	
O=C(c1ccncc1)N1CCc2[nH]nc(Nc3ccccc3)c2C1	-2.217	
Cc1cnc(N(C)Cc2cnc3ccccc3n2)nc1N(C)C		42.78% and 58%
COCCc1noc(CN2CCCC2Cn2nc(C)nc2C)n1 (stereo not drawn)	16.37	
Cc1ccccc1OCCC(=O)N1CCC(c2nncn2C)CC1		2.17% and -2.919% and 0.9191%
CCC(=O)NC1CCCN(C(=O)Nc2cc(-c3ccccc3)on2)C1 (stereo not drawn)		86.86% and 95.97%
CCN1CC[C@@]2(C(=O)N3CCOCC3)CCN(C(=O)C(C)C)CC[C@@H]12.O=C(O)C(F)(F)F	20.75	
CC(C)c1ncc2c(n1)CN(Cc1nc(-c3cccs3)no1)CC2		13.28% and 7.226% and -0.3719%
CS(=O)(=O)CCSc1nnc(Cc2ccccc2F)o1	-5.789	

SMILES	Percent Effect [%]	Percent Effect (10 mM as filed; unlikely as a test dose)
CCn1ncc2c1CCCC2NCc1cscn1 (stereo not drawn)		-18.21% and -26.49%
O=C(NC1CCCCC1)NC1CCCc2c1cnn2CCO (stereo not drawn)		-11.63% and -7.35% and -4.902%
c1csc(-c2nc(CN3CCOC(Cn4cncn4)C3)co2)c1 (stereo not drawn)	15.52	
COc1cccc(CNC(=O)C(c2cccc(F)c2)N2CCOCC2)c1 (stereo not drawn)	-3.044	
Cc1ccccc1CCNC(=O)CN1CCCC(Cn2cncn2)C1 (stereo not drawn)	7.953	
O=C(O)C(F)(F)F.O=C(c1ccncc1F)N1CC2CC1(C(=O)N1CCCC1)C2	-2.014	
Cc1ccoc1C(=O)NC1CCN(C(=O)Nc2ccccn2)CC1	4.048	
CCc1cc(O)nc(C2CCCN2C(=O)c2cc(CC)on2)n1 (stereo not drawn)	0.3331	
CCN(CC)c1ccc(NC(=O)NCC2CCOC2)cn1 (stereo not drawn)		-11.53% and -8.697%
CCNCc1ccc(OCc2ccc3c(c2)OCCO3)cc1.Cl		-24.62% and -4.131%
Cl.c1ccc(-c2ccc(C3CNCCO3)nc2)cc1 (stereo not drawn)		93.99% and 69.13% and 81.53%
COCC(=O)N1CCOC(c2cccc(-c3cncnc3)n2)C1 (stereo not drawn)	0.9327	
CNC(=O)Cc1ccc(NC(=O)NC(C)C(C)C)cc1 (stereo not drawn)		-4.587% and -4.397% and -12.09%
O=C(c1cnccn1)N1CCN(Cc2csc(-c3ccccc3)n2)CC1	9.607	
COc1ccc2c(c1)CN(c1cc(N3CCCC3CO)ncn1)CC2 (stereo not drawn)	-18.73	
COc1ccccc1CN1CCC2(CCC(C(=O)N(C)C)O2)CC1 (stereo not drawn)	9.72	
Cn1ccc(C(=O)NCc2cccc(CN3CCCC3)c2)cc1=O	11.38	
CC1CN(CC(=O)Nc2nccs2)CCN1Cc1nccn1C (stereo not drawn)	-1.162	
Cc1nc(NCc2cccc(F)c2)cc(C2CCNCC2)n1.Cl	0.8951	
Cc1cc(NC(=O)CNC2CCc3nc(C(C)C)nn3C2)no1 (stereo not drawn)	3.617	
CCOC(=O)[C@@H]1[C@@H](O)C(=O)N(C)C12CCN(C(=O)c1ccco1)CC2	7.177	
c1ccc2sc(N3CCOC(Cn4cccn4)C3)nc2c1 (stereo not drawn)	9.76	
CC(NC(=O)CCCc1nc(C(C)(C)C)no1)c1ccccn1 (stereo not drawn)	4.866	
O=C(CC1CC1)N1Cc2nccn2CC(Cn2ncccc2=O)C1 (stereo not drawn)	1.18	

SMILES	Percent Effect [%]	Percent Effect (10 mM as filed; unlikely as a test dose)
CCOC(=O)CSc1ccc(-c2nc(C)no2)cn1		-0.4631% and 0.4035%
CN1CCN(Cc2cn3c(n2)CN(Cc2ccc(F)cc2)CC3)CC1.O=C(O)C(F)(F)F.O=C(O)C(F)(F)F.O=C(O)C(F)(F)F	11.14	
Cc1noc(C)c1CCC(=O)NCC1(O)CCN(c2ccccn2)C1 (stereo not drawn)	8.46	
Nc1nc2c(c3c1C(=O)NC3=O)CCCC2		-19.96% and -21.28%
Cn1ncc2c1CCCC2NCc1cnc(-c2ccccc2)nc1 (stereo not drawn)	18.56	
COc1ccc(CN(C)[C@@H]2CN(C(=O)c3cnn(C)c3)C[C@H]2O)cc1	2.355	
Cl.Cn1ncc2c1CCCC2NCc1cccc(C(F)(F)F)c1 (stereo not drawn)	-3.477	
O=C(Cc1ccc2c(c1)CCO2)N1CCCC(n2cccn2)C1 (stereo not drawn)		-20.29% and -14.82% and -23.46%
CNC(=O)CCC(=O)N1CCOC(c2ccc3cc(OC)ccc3c2)C1 (stereo not drawn)		98.94% and 98.67% and 101%
CC(C)NC(=O)CC1CC2(CCN(CC3CC3)CC2)Oc2ccccc21.O=C(O)C(F)(F)F (stereo not drawn)	11.82	
Cc1cccc(Nc2nccnc2C2CCCN2CC(N)=O)n1 (stereo not drawn)	7.262	
Cc1ccc(-c2ccc(C3CNCCO3)nc2)cc1.Cl (stereo not drawn)		90.92% and 91.35% and 89.87%
CC(C)(C)n1ncc2c1CCCC2NCc1ccsc1 (stereo not drawn)		82.25% and 82.56%
Cc1cc(N2CCN(c3ccc(=O)[nH]n3)CC2)nc(-c2ccncc2)n1	8.684	
O=C(NC1CCCC1)C1Cc2nc(-c3ccsc3)sc2N1CC1CC1 (stereo not drawn)		9.544% and 5.829% and 5.902%
CC(C)N(Cc1nc(-c2cccs2)no1)CC1CCC(=O)N1 (stereo not drawn)	3.846	
CC(C)c1n[nH]c(C(=O)Nc2ccncc2)c1Br		98.93% and 67.14% and 45.46%
Cc1nccc(-c2cccc(-c3ccn(CC4CCNC4)n3)c2)n1 (stereo not drawn)		-3.675% and -28.15% and -23.4%
O=C1COc2cc(OC[C@@H]3CCCN4CCCC[C@H]34)ccc21	-3.094	
CC(C)n1nc2c(cc1=O)CN(c1nc3ccccc3s1)CC2		66.67% and 52.43% and 41.91%
Cc1cc(C)n(CC2CCCCN2CC(=O)NC2CCOCC2)n1 (stereo not drawn)	14.15	
